Reference: PubChem BioAssay (NCATS)
Records with an inconclusive call do not appear. Entries that show only a call come without a potency. Active and inactive are the calls of the source. Calls come from the whole dose curve; as a rule, active = well fitted curve in the direction sought with a large enough effect; inconclusive = small, poorly fitted or top-dose-only effect, or another doubt; inactive = no such curve, though single readings can be large; an effect the other way counts as inactive or inconclusive.

Key:
[1] = target: N-terminal Xaa-Pro-Lys N-methyltransferase 1 (Homo sapiens) (UniProt Q9BV86); test: qHTS Assay for Inhibitors of N-terminal methyltransferase 1 (NTMT1): LOPAC validation of the NTMT1 SAHH-coupled ThioGlo3 Assay (AID 1347143); note: nearly all actives have a fitted effect of over 70% in size; note: potency is the fitted concentration of half-maximal effect
Sequence of N-terminal Xaa-Pro-Lys N-methyltransferase 1 (Homo sapiens) (Q9BV86 whole entry, looked up): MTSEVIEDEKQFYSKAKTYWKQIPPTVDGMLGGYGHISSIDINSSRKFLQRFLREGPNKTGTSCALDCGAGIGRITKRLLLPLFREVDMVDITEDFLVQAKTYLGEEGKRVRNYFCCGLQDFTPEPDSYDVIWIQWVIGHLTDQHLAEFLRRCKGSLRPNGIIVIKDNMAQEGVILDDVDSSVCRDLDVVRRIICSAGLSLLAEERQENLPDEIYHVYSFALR
In short: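 Fluorescence read-out (excitation 340nm, emission 450nm) of SAH-derived thiol, measured via SAHH coupling and ThioGlo3, taken immediately and after a 30 min room-temperature reaction, then normalized to the background read. Enzyme: NTMT1 at 125nM; cofactor SAM 100uM in the added reagent.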

[2] = tested on: Zika virus NS2B-NS3 protease (unlinked); test: Optimization of GU AMC qHTS for Zika virus inhibitors: Unlinked NS2B-NS3 protease assay (AID 1347151); note: series mostly up to about 52 µM; nearly all actives have a fitted effect of over 80% in size
In short: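 In this qHTS, compounds acted on 25 nM unlinked Zika NS2B–NS3 in pH 8.0 Tris/Tween buffer. Cleavage of an AMC peptide ran 15 min at room temperature, to about 20% conversion.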

[3] = tested on: Zika virus NS2B-NS3 protease; test: Primary screen GU AMC qHTS for Zika virus inhibitors (AID 1347154); note: nearly all actives have a fitted effect of over 70% in size; note: potency is the fitted concentration of half-maximal effect
In short: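 Unlinked Zika NS2B hydrophilic domain/NS3 protease domain noncovalent complex (25 nM final) in 10 mM Tris-HCl pH 8.0, 0.01% Tween 20, with AMC peptide substrate. Fluorescence (ex 340, em 450 nm) change over 15 min, room temperature; percent inhibition fitted to 4-parameter Hill equation.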

[4] = tested on: Zika virus NS2B-NS3 protease (unlinked complex); test: Primary screen GU Rhodamine qHTS for Zika virus inhibitors: Unlinked NS2B-NS3 protease assay (AID 1347159); note: nearly all actives have a fitted effect of over 60% in size
In short: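 A qHTS format was used, with compound concentrations ranging up to 114 microM. Each compound was preincubated with 25 nM NS2B-NS3 protease, and the substrate was then added at 1.5 microM. Curves were fitted with a 4-parameter Hill model.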

[5] = tested on: Zika virus NS2B-NS3 protease (linked construct); test: Primary screen NINDS Rhodamine qHTS for Zika virus inhibitors (AID 1347160); note: nearly all actives have a fitted effect of over 55% in size
In short: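 Kinetic fluorescence (Ex 480 nm, Em 540 nm) over 15 min with 1.5 microM Rhodamine110 peptide and 25 nM linked protease.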

[6] = target: Lysine-specific demethylase 5B (Homo sapiens) (UniProt Q9UGL1); test: Optimization screen for KDM5B Histone Demethylases FDH coupled qHTS against the LOPAC library (AID 1347166)
Sequence of Lysine-specific demethylase 5B (Homo sapiens) (Q9UGL1 whole entry, looked up): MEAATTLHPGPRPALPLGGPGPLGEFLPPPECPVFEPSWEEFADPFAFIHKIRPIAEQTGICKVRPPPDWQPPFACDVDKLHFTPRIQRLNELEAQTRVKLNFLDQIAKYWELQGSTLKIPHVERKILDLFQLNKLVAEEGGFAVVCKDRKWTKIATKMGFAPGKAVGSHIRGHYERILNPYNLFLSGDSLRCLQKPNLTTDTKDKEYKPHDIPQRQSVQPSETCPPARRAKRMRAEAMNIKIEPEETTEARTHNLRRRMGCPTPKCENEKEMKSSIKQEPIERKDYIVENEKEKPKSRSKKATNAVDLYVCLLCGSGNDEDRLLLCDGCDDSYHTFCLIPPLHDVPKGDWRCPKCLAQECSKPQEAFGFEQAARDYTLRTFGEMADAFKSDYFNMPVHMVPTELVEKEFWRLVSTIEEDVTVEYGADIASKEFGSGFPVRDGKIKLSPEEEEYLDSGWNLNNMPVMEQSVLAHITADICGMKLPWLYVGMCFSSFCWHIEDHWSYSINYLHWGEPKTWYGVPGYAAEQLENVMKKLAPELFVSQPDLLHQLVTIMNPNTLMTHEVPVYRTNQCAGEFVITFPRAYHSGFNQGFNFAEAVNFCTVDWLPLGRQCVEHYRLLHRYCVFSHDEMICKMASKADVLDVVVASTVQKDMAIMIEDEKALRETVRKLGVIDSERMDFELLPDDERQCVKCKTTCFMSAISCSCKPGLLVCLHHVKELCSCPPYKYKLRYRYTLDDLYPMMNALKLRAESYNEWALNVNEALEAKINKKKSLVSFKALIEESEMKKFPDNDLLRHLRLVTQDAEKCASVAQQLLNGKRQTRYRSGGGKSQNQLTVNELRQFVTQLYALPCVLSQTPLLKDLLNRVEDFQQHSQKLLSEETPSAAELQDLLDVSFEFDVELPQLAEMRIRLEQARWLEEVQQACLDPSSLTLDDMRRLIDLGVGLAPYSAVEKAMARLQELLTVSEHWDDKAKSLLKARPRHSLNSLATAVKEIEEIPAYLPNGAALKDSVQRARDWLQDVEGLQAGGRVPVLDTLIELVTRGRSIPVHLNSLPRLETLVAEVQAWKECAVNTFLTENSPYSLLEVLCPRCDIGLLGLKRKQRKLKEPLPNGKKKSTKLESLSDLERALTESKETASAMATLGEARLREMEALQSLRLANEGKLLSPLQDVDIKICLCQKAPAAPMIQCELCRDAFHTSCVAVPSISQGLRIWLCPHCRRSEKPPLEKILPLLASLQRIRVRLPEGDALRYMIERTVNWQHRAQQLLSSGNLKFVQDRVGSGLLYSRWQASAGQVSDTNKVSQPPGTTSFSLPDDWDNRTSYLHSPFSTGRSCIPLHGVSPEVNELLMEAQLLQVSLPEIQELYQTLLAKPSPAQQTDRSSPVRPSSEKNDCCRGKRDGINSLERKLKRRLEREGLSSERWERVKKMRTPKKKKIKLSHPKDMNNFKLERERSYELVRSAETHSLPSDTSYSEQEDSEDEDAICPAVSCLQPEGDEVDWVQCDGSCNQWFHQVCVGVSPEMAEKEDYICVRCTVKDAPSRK
In short: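 KDM5BDeltaAP (200nM final) preincubated 10 min with compound, then 12.5uM H3K4Me3, 25uM a-ketoglutarate, ascorbate, Fe(II), NAD+ and FDH added; 50mM HEPES pH 7.5, 0.01% Tween-20. NADH fluorescence (340/450 nm) change over 30 min, room temperature.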

[7] = OV-KATE Cancer Cell Toxicity qHTS against the NCATS CANVASS Library (AID 1347345)
In short: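 Viability read-out: CellTiter-Glo luminescence after 72 h compound exposure at 37 °C/5% CO2. Cells plated at 1000/well, 4 h pre-incubation; 11-point titration. Bortezomib served as control.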

[8] = HPAF-II Cancer Cell Toxicity qHTS against the NCATS CANVASS Library (AID 1347346); note: series mostly up to about 38 µM; nearly all actives have a fitted effect of over 55% in size
In short: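 HPAF-II cells were seeded at 1000 cells/well, allowed to settle for 4 h at 37 degrees C, then exposed to compounds in an 11-point series for 72 h. Viability was read by CellTiter-Glo luminescence.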

[9] = qHTS of pediatric cancer cell lines to identify multiple opportunities for drug repurposing: Confirmatory screen for SK-N-SH cells (AID 1347129);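 note: cells exposed to compound for 48 h before viability read; nearly all actives have a fitted effect of over 60% in size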
In short: (§1)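 Cells (500-1,000/well) in growth media were settled 5 h at 37 degrees C, then given compounds for 48 h. Viability was read as CellTiter-Glo luminescence. Primary runs used MIPE at 11 points (0.78 nM-46 µM) and NPC at 8 points (0.59 nM-46 µM); follow-ups used 11 points.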

[10] = qHTS of pediatric cancer cell lines to identify multiple opportunities for drug repurposing: Confirmatory screen for Saos-2 cells (AID 1347127); note: potency is the fitted concentration of half-maximal effect; nearly all actives have a fitted effect of over 60% in size
In short: as §1

[11] = ZIKV-mCherry secondary qHTS for Zika virus inhibitors (AID 1347158); note: top concentration of the series differs between compounds
In short: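 Vero cells, 5,000/well, plated overnight at 37 °C, then compound added and infected with recombinant ZIKV-mCherry at MOI 1 for 48-72 h. PFA-fixed, Hoechst nuclear stain, high-content imaging; cells with mCherry intensity above 450 RFU scored infected, reported as percent infection.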

[12] = HepG2 cells viability qHTS for Zika virus inhibitors (AID 1347168)
In short: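 Counter-screen for cytotoxicity of hits from NS2B-NS3 protease qHTS. Overnight-attached cells (2.5 x 10^5 cells/mL, DMEM/4% FBS) were dosed in titration, incubated 24 to 48 hours, then assayed by CellTiter Glo.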

[13] = Tertiary RLuc qRT-PCR qHTS assay for Zika virus inhibitors (AID 1347169); note: top concentration of the series differs between compounds; nearly all actives have a fitted effect of over 55% in size
In short: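 Inhibition of ZIKV-RLuc replication in Vero cells, read as Renilla luminescence 1-1.5 hrs after live-cell substrate addition, following 48-72 hrs infection at MOI 1-2 in presence of compound.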

COC(=O)[C@@H]1[C@H]2C[C@H]3c4[nH]c5ccccc5c4CCN3C[C@@H]2CC[C@@H]1O
Potency [1]: 79.4 µM (active)
Potency [2]: inactive
Potency [3]: inactive
Potency [4]: inactive
Potency [5]: inactive
outcome [6]: inactive
outcome [7]: inactive
outcome [8]: inactive

O=C1NCC2(CCN(CCc3ccccc3)CC2)O1
Potency [1]: inactive
Potency [2]: inactive
Potency [3]: inactive
outcome [6]: inactive

CC=C(C)C(=O)O[C@H]1C(C)=C[C@]23C(=O)[C@@H](C=C(CO)[C@@H](O)[C@]12O)[C@H]1[C@@H](C[C@H]3C)C1(C)C
Potency [9]: inactive
Potency [3]: inactive

CC1(C)CCC2=C(O1)c1ccccc1C(=O)C2=O
Potency [10]: 10.4 µM (active)
Potency [3]: inactive

CC/C(=C(\c1ccccc1)c1ccc(OCCN(C)C)cc1)c1ccccc1
Potency [2]: inactive
Potency [3]: inactive

C[C@H](NC(=O)C(=O)Nc1ccccc1C(C)(C)C)C(=O)N[C@@H](CC(=O)O)C(=O)COc1c(F)c(F)cc(F)c1F
Potency [2]: inactive
Potency [3]: inactive
outcome [11]: inactive
outcome [12]: inactive
Potency [13]: inactive

CC(=O)O[C@]1(C(C)=O)CC[C@H]2[C@@H]3C=C(Cl)C4=CC(=O)[C@@H]5C[C@@H]5[C@]4(C)[C@H]3CC[C@@]21C
Potency [1]: inactive
Potency [2]: inactive
Potency [4]: inactive
Potency [5]: inactive
outcome [6]: inactive

COc1ccc(-c2coc3cc(O)ccc3c2=O)cc1
Potency [3]: 26.7 µM (active)

CC=CCC(C)C(O)C1C(=O)NC(CC)C(=O)N(C)CC(=O)N(C)C(CC(C)C)C(=O)NC(C(C)C)C(=O)N(C)C(CC(C)C)C(=O)NC(C)C(=O)NC(C)C(=O)N(C)C(CC(C)C)C(=O)N(C)C(CC(C)C)C(=O)N(C)C(C(C)C)C(=O)N1C (stereo unspecified)
Potency [2]: inactive
Potency [3]: inactive
